Screening results (PubChem BioAssay)
Sampled rows, rich in hits. Any-hit rate of the full collection: about 6.7%.
Pf Dd2 growth = blocks growth of Plasmodium falciparum Dd2 parasites | activity change, % at 10 µM | 94,000 compounds, 2.3% hits | P. falciparum Dd2 growth, SYBR Green, 72 h; stronger effect = lower value | AID 1159554; in the data active = activity change below about -80%; inconclusive = no clear call, values can overlap the other calls
C diff HTS = blocks growth of Clostridium difficile; Clostridium difficile clinical isolate growth, OD600, 24 h; stronger effect = lower value; growth activity, negative = inhibition, % at 16 µg/mL (by protocol); 86,000 compounds, 0.25% hits; AID 1259249;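 active = mean growth activity at or below -80% and every replicate also at or below -80%; inconclusive = mean at or below -80% but some replicate above -80%; inactive = mean growth activity above -80%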
T cruzi growth-1 = inhibitors of T. cruzi proliferation. AID 624255. inhibition, % at 8.34 µM. T. cruzi beta-gal in NIH3T3, GalScreen luminescence, 90 h. 77,000 compounds, 5.9% hits;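 active = mean inhibition above about 93%, with at least 55% of replicates each passing it, limit read from the data, passing the limit was not always enough; inconclusive = only one of those two conditions holds; inactive = neither condition holds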
T cruzi growth-2 = Trypanosoma cruzi proliferation inhibition; shares compounds with T cruzi growth-1; T. cruzi beta-gal in NIH3T3, GalScreen luminescence, 90 h; inhibition, % at 8.35 µM; 5,600 compounds, 72% hits; AID 651739;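 active = mean replicate inhibition above about 95% and at least 55% of replicates individually reaching it, limit read from the data; inconclusive = only one of the two criteria is met; inactive = neither criterion is met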
T cruzi growth-3 = inhibitors of T. cruzi proliferation; shares compounds with T cruzi growth-1; T. cruzi beta-gal in NIH3T3, GalScreen luminescence, 90 h; inhibition, % at 2.09 µM; 5,600 compounds, 21% hits;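 active = mean inhibition above about 95%, with at least 55% of replicates also reaching it, limit read from the data; inconclusive = meets just one of the two conditions; inactive = meets neither condition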
NIH3T3 tox = NIH/3T3 (mouse) viability loss; shares compounds with T cruzi growth-1; NIH/3T3 viability, CellTiter-Glo ATP luminescence, 90 h; cytotoxicity (signal decrease), % at 8.35 µM; 5,600 compounds, 14% hits; AID 651742;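 active = mean signal decrease across replicates above about 35% based on untreated-well scatter, with enough replicates individually passing, limit read from the data; inconclusive = no rule stated though some were filed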
3T3 cytotox 2 = NIH/3T3 (mouse) viability loss. shares compounds with T cruzi growth-1. NIH/3T3 viability, CellTiter-Glo ATP luminescence, 90 h. inhibition, % at 24.9 µM. 5,600 compounds, 56% hits. AID 651744;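 active = mean loss of cell viability signal at or above a set limit, and enough replicates individually reaching it; inconclusive = meets only the mean limit or only the replicate share; inactive = meets neither condition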
A number is an active result; i = inactive; ? = inconclusive; nt = no result given.

SMILES | Pf Dd2 growth | C diff HTS | T cruzi growth-1 | T cruzi growth-2 | T cruzi growth-3 | NIH3T3 tox | 3T3 cytotox 2
COc1ccc(C#Cc2ccc3c(c2)O[C@@H](CN(C)C)[C@H](C)CN([C@H](C)CO)S3(=O)=O)cc1 | i | i | i | nt | nt | nt | nt
O=C(C[C@H]1CC[C@H](NC(=O)C2CCC2)[C@@H](CO)O1)NC1CCC1 | i | i | nt | nt | nt | nt | nt
CNC[C@H]1Oc2c(NS(=O)(=O)c3cn(C)cn3)cccc2C(=O)N([C@H](C)CO)C[C@H]1C | i | i | i | nt | nt | nt | nt
COc1cccc(C#Cc2ccc([C@@H]3[C@H](C#N)N(C(=O)C4CCCC4)[C@H]3CO)cc2)c1 | i | i | nt | nt | nt | nt | nt
OC[C@@H]1[C@H](c2ccc(-c3ccc(F)cc3)cc2)[C@H]2CN(Cc3ccncc3)CCCCN12 | i | i | 108 | i | i | ? | 104
COc1ccc(CN(C)C[C@H]2Oc3ccc(NS(=O)(=O)c4ccc(C)cc4)cc3CC(=O)N([C@H](C)CO)C[C@@H]2C)cc1 | i | i | nt | nt | nt | nt | nt
C[C@@H]1CCCCO[C@H](CN(C)C(=O)Nc2ccc3c(c2)OCO3)[C@@H](C)CN([C@H](C)CO)C(=O)c2cc(NC(=O)c3ccncc3)ccc2O1 | i | i | i | nt | nt | nt | nt
CCCC(=O)Nc1ccc2c(c1)OC[C@H](C)N(Cc1nccs1)C[C@H](C)[C@H](OC)CN(C)C2=O | i | nt | i | nt | nt | nt | nt
C[C@H]1CN([C@@H](C)CO)S(=O)(=O)c2ccc(C3=CCCC3)cc2O[C@H]1CN(C)C(=O)CC1CC1 | i | i | i | nt | nt | nt | nt
COCC(=O)N1[C@@H]2Cn3c(ccc(-c4ccccc4)c3=O)[C@H]1[C@@H](C(=O)NCc1ccccn1)[C@@H]2CO | nt | i | i | nt | nt | nt | nt
C[C@@H]1CN([C@@H](C)CO)C(=O)c2cc(NS(=O)(=O)c3ccc(Cl)cc3)ccc2O[C@@H](C)CCCCO[C@H]1CN(C)Cc1ccccc1 | i | i | 109 | 109 | 107 | i | 88
Cc1cccc(-c2ccc([C@H]3[C@H]4CN(C(=O)NC(C)C)CCCCN4[C@H]3CO)cc2)c1 | i | i | 99 | i | i | i | i
Cc1ccc(S(=O)(=O)Nc2ccc3c(c2)C(=O)N([C@H](C)CO)C[C@H](C)[C@@H](CN(C)S(=O)(=O)c2ccc(Cl)cc2)OCCCC[C@@H](C)O3)cc1 | i | i | 108 | 106 | i | i | 45
Cc1noc(C)c1S(=O)(=O)Nc1ccc2c(c1)CC(=O)N([C@H](C)CO)C[C@@H](C)[C@@H](CN(C)CC1CC1)O2 | i | i | i | nt | nt | nt | nt
C[C@@H]1CCCCO[C@@H](CN(C)Cc2ccc(C(=O)O)cc2)[C@H](C)CN([C@H](C)CO)C(=O)c2cc(NC(=O)CCC(F)(F)F)ccc2O1 | i | i | i | nt | nt | nt | nt
O=C(CN1CCOCC1)N1CCCCN2[C@@H](CO)[C@@H](c3ccc(-c4ccccc4)cc3)[C@@H]2C1 | i | i | 91 | i | i | i | i
C[C@@H]1CN([C@H](C)CO)C(=O)Cc2cc(NS(=O)(=O)c3cccs3)ccc2O[C@@H]1CN(C)S(=O)(=O)c1ccc(F)cc1 | i | i | i | nt | nt | nt | nt
Cc1ccccc1S(=O)(=O)N1CCCCN2[C@H](C1)[C@@H](c1ccc(C#CCN(C)C)cc1)[C@@H]2CO | i | i | i | nt | nt | nt | nt
C[C@@H]1CCCCO[C@@H](CN(C)C(=O)CCC(F)(F)F)[C@@H](C)CN([C@@H](C)CO)C(=O)c2cc(NC(=O)Nc3ccc4c(c3)OCO4)ccc2O1 | i | i | i | nt | nt | nt | nt
C[C@@H]1CCCCO[C@H](CN(C)C(=O)Nc2ccc(F)cc2)[C@H](C)CN([C@H](C)CO)C(=O)c2cc(NC(=O)CCC(F)(F)F)ccc2O1 | i | nt | 98 | i | i | i | 32
CCC(=O)N1CC[C@@H]2[C@@H](CO)Nc3ccc(-c4ccc(C(=O)N(C)C)cc4)cc3[C@@H]21 | i | i | 103.0 | 104.0 | i | i | i
C[C@H](C(=O)N(C)C[C@@H]1OCc2ccccc2-c2c(n(C)c3ccccc23)C(=O)N([C@H](C)CO)C[C@H]1C)c1ccccc1 | i | i | nt | nt | nt | nt | nt
O=C(C[C@@H]1C[C@@H]2c3cc(NS(=O)(=O)c4ccc(F)cc4)ccc3O[C@@H]2[C@@H](CO)O1)NCc1ccc(-c2ccccc2)cc1 | i | i | 102.1 | i | i | 39.1 | 45.1
COc1cccc(-c2ccc([C@H]3[C@@H](CO)N4C(=O)CN(C(=O)C5CCOCC5)C[C@@H]34)cc2)c1 | i | i | nt | nt | nt | nt | nt
